Screening data as filed in PubChem.
KB-3-1 cytotox – qHTS assay for MDR1-selective chemotherapeutics: Primary screen using the parental adenocarcinoma cell KB-3-1; KB-3-1 viability, CellTiter-Glo ATP luminescence, 72 h; Potency, µM (series often up to 46.1 µM), most hits filed as cytotoxic; 1.4% of 400,000 active; AID 1347075, 2019; also: % is scaled to controls: 0 for no effect and ±100 for the full control effect; nearly all actives have a fitted effect of over 60% in size
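Cytotoxicity in the drug-sensitive parental line KB-3-1 was scored as loss of CellTiter-Glo luminescence following 72 h incubation with compound. Values come from curve fitting of normalized concentration-response data.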
SW480 rerep – A quantitative high throughput screen for small molecules that induce DNA re-replication in SW480 colon adenocarcinoma cells | SW480 DNA re-replication, Hoechst DNA content imaging, 48 h | Potency, µM (top dose mostly 46.1 µM), inactives show top-dose re-replication activation, actives largely listed as activators | 1.8% of 340,000 active; also: % of control where 0% means no effect; nearly all actives have a fitted effect of over 55% in size
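Hoechst fluorescence of nuclei (405 nm excitation, 500-530 nm emission) measured by plate-scanning imager after 48 hr compound exposure at 37 C; re-replication scored as increased number of nuclei with elevated intensity.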
MCF10A rerep – A quantitative high throughput screen for small molecules that induce DNA re-replication in MCF 10a normal breast cells; Potency, µM (doses to about 46.1 µM), without a hit: at the top dose activity, positive = re-replication, actives largely listed as activators; AID 624296, 2012; MCF 10A DNA re-replication, Hoechst nuclear intensity, 48 h; 2.9% of 350,000 active; also: % of control where 0% means no effect; nearly all actives have a fitted effect of over 50% in size
HT1080 IDH1KD tx – qHTS for induction of synthetic lethality in tumor cells producing 2HG: qHTS for the HT-1080-IDH1KD cell line; HT-1080 IDH1 knockdown viability, ATP luminescence, 48 h; Potency, µM (titrated, usually from 46.1 µM), for inactives: at the highest dose activity, negative = toxicity, actives largely listed as cytotoxic; 2% of 360,000 active; AID 686971, 2013;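 also: 0% = DMSO wells and -100% = cell-free medium wells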
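Assay cells: HT-1080 with IDH1 knockdown, 750 per well, RPMI/5% FBS. Exposure: 48 h at 37 °C following 2 h pre-incubation. Read: CellTiter-Glo luminescence; fitted concentration-response, curve class assigned.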
KB-V1 cytotox – qHTS assay for MDR1-selective chemotherapeutics: Primary screen using the drug-selected MDR subline cells KB-V1; KB-V1 MDR cells viability, CellTiter-Glo, 72 h; Potency, µM (highest dose often 46.1 µM), most hits filed as cytotoxic; 3.4% of 400,000 active; also: % is scaled to controls: 0 for no effect and ±100 for the full control effect; nearly all actives have a fitted effect of over 60% in size
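Following 72 h at 37 degrees C with compound, KB-V1 cell viability was read by CellTiter-Glo luminescence, medium being phenol-red-free DMEM plus 10% FBS; concentration-response parameters came from normalized, curve-fitted qHTS data.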
HT1080-NT tox – qHTS for induction of synthetic lethality in tumor cells producing 2HG: qHTS for the HT-1080-NT fibrosarcoma cell line | HT-1080-NT fibrosarcoma viability, CellTiter-Glo ATP luminescence, 48 h | Potency, µM (doses to about 46.1 µM), inactives show top-dose activity, negative = less viability, usual class: cytotoxic | 1.6% of 360,000 active;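 also: NT is the 2HG producing partner of a matched IDH1 knockdown line; 0% = DMSO-treated cells and -100% = media-only wells without cells; nearly all actives have a fitted effect of over 55% in size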
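Viability of the 2HG-overproducing fibrosarcoma line after 48 hours of compound exposure at 37 degrees C was determined by luminescence with CellTiter-Glo, and concentration-effect curves were then fitted and categorized.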
An asterisk follows results filed as active; i = inactive; ? = inconclusive; / = no result shown; ! = not confirmed by another sample; [ ] = another dose, or the depositor's remark. Shown are actives, neighbours in structure and some others; about 8% of the full set was active somewhere. Calls follow the shape of the dose curve; as a rule, active = well fitted curve in the direction sought with a large enough effect; inconclusive = small, poorly fitted or top-dose-only effect, or another doubt; inactive = no such curve, though single readings can be large; an effect the other way counts as inactive or inconclusive. Potency is read from the fitted curve at half-maximal effect.

SMILES	KB-3-1 cytotox	SW480 rerep	MCF10A rerep	HT1080 IDH1KD tx	KB-V1 cytotox	HT1080-NT tox
Cc1ccc(-c2nc(P(=O)(c3ccccc3)c3ccccc3)c(N3CCOCC3)o2)cc1	i	27%	?	-13%	i	-6%
CCOC(=O)c1c(C)nc2c(c1-c1cc(OC)ccc1OC)C(=O)c1ccccc1-2	i	-18%	1%	3%	i	-3%
Cc1ccc(Cn2c(=S)[nH]c3ccc(N4CCOCC4)cc3c2=O)o1	?	23µM*	?	1%	?	1%
COc1ccc(C(=O)CCN2CCc3cc(OC)c(OC)cc3C2)cc1	i	2%	3.7µM*	?	i	?
Cc1ccc(SCc2c(C#N)c3ccccc3n2C)cc1	i	-7%	13%	1%	i	17%
COc1ccc(CNC(=O)c2ccc(N3CCCC3)c(NC(=O)NCc3ccc(C)cc3)c2)cc1	?	/	/	/	i	/
O=c1c2ccccc2nc(/C=C/c2ccc([N+](=O)[O-])cc2)n1CCCO	?	3%	15%	-11%	21µM*	1%
Cc1nn(C)c(C(=O)Nc2ccn(Cc3c(F)c(F)cc(F)c3F)n2)c1[N+](=O)[O-]	i	-1%	12%	12%	13µM*	2%
COc1ccc(CN2CCN(C(=O)CCC(=O)c3ccc(C)s3)CC2)cc1OC	i	-3%	11%	12%	4.1µM*	11%
CC(C)=CCc1c(O)ccc(C(=O)Cc2ccccc2)c1O	i	4%	21µM*	?	i	?
Cc1ccc(-c2c(C(=O)NCc3ccc(F)cc3)oc(=O)c3ccccc23)cc1	i	0%	9%	-3%	16µM*!	-2%
Cc1nc2nc(C)n(CCN3CCOCC3)c(=O)c2c(-c2cccc([N+](=O)[O-])c2)c1C(=O)CCCCCCCCCCN1CCC(c2ccccc2)(c2ccccc2)CC1	?	1%	?	21µM*	7.3µM*	?
CN(C)CCSc1nnc2sc3ccccc3n12	?	0%	0%	-3%	i	-5%
Cc1ccc(C)c(Cn2nc(-c3cc(C)ccc3C)ccc2=O)c1	i	116%	?	18µM*	?	?
O=C(N/N=C\c1c[nH]c2ccccc12)c1ccc(O)cc1	i	-9%	1%	-1%	i	1%
Cc1ccc(-c2csc(NC(=O)c3ccc4c(=O)n5c(nc4c3)CCCCC5)n2)cc1	i	/	?	3%	10µM*	12%
CCOC(=O)c1c(NC(=O)C2=C(C)NC(=S)NC2c2ccccc2C(F)(F)F)sc(C)c1C (stereo unspecified)	i	?	17%	0%	?	3%
CSc1ncc2[nH]c(C(O)c3ccccc3)nc2n1 (stereo unspecified)	3.3µM*	0%	2%	-7%	8.2µM*	?
C=CC(=O)N1c2ccccc2Sc2ccc(NC(=O)OCC)cc21	?	?	6.5µM*	?	i	?
Cc1ccc2cc(CN(CCN3CCOCC3)C(=O)NCc3ccccc3)c(=O)[nH]c2c1C	i	2%	3%	-14%	i	-4%
Cc1ccc(S(=O)(=O)Nc2ccccc2-c2ccccc2)cc1	3.3µM*	0.82µM*	1.3µM*	4.1µM*	?	2.9µM*
CC(CC(=O)Nc1cccnc1)c1ccccc1 (stereo unspecified)	i	12%	12µM*	1%	i	4%
COc1ccc(C2=NOC(C(=O)NCc3ccc(F)cc3)C2)cc1OC (stereo unspecified)	i	2.1µM*	1.6µM*	1.1µM*	0.52µM*	1.3µM*
COc1ccccc1NC(=O)Cn1nnc(-c2ccccc2NC(=O)c2ccco2)n1	i	30%	?	12%	?	10%
CNC(=O)c1ccc(-c2sc3nc(N4CCOCC4)c4c(c3c2N)CCCC4)o1	?	7.3µM*	?	-13%	?	2%
SMILES	KB-3-1 cytotox	SW480 rerep	MCF10A rerep	HT1080 IDH1KD tx	KB-V1 cytotox	HT1080-NT tox
O=C(CSC1=NCCS1)N1CCCCCC1	i	0%	-3%	16%	i	10%
N#CCC(=O)N/N=C\c1ccccc1OC/C=C/c1ccccc1	i	16µM*	183%	-19%	i	-13%
O=C(CSc1nc2ccccc2c(=O)n1NC(=O)Cc1ccccc1)NCc1ccco1	i	-10%	-1%	5%	18µM*	8%
COc1ccccc1CNC(=O)Cn1c(-c2cccs2)cc2cc(F)ccc21	i	/	/	/	i	/
O=C(Nc1cccc(NC(=O)c2cccs2)c1)c1cccnc1	i	?	-27%	-7%	i	-3%
COc1ccc(Cn2c(SCc3ccc(C)cc3)nc3cc(OC)c(OC)cc3c2=N)cc1Cl	?	?	4.1µM*	23µM*	?	21µM*
COc1ccc(-c2sc3ccccc3c2C#Cc2cncn2C)cc1	?	6%	?	?	i	?
CCc1noc(C)c1C(=O)OCC(=O)N1CCc2ccccc21	i	-1%	0%	-3%	i	-5%
Cn1c(N)c(C(=O)COC(=O)/C=C/c2ccccc2Cl)c(=O)n(C)c1=O	i	-6%	-2%	9%	i	9%
Cc1ccc(-c2nc(C=Nc3ccc(O)cc3)c(O)o2)cc1	i	5.8µM*	15µM*	?	?	?
COc1ccc(Cn2c(SCc3cc(C)ccc3C)nc3cc(OC)c(OC)cc3c2=N)cc1	?	?	3.7µM*	?	11µM*	?
CC(=O)c1ccc(NC(=O)c2ccc(-c3ccc(Cl)cc3)o2)cc1	?	/	/	/	i	/
CCOC(=O)c1sc(NC(=O)CC(C)c2ccccc2)nc1C (stereo unspecified)	?	?	27%	9.2µM*	?	?
CCOC(=O)c1sc(NC(=O)CCc2ccccc2)nc1C	?	5.8µM*	20%	-6%	i	-17%
COc1cnc(-c2ccccn2)nc1Sc1ccc(Cl)cc1	?	21µM*	15µM*	-2%	?	4%
COc1cc2c(cc1OC)CN(C(=O)c1ccc(Cl)c(S(=O)(=O)N3CCCC3)c1)CC2	i	-12%	?	0%	21µM*	-8%
O=C(c1cc(COc2ccc(F)cc2F)on1)N1CCN(C2CCCC2)C(=O)C1	i	-7%	12%	2%	5.2µM*	3%
Nc1nc(-c2ccccc2)nc2sc3c(c12)CCCC3	i	?	?	-10%	23µM*	-4%
CCOc1ccc(Nc2cc(C)c3ccccc3n2)cc1	i	17%	?	-30%	i	-22%
COc1ccc(C(=O)NNc2ccccc2)cc1	i	2%	8%	-10%	i	?
